The nature of assay [1]: NCI Yeast Anticancer Drug Screen. Data for the rad50 strain (AID 155).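 Note: 0% = growth of vehicle-only cultures of the same strain.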 To be noted: S. cerevisiae rad50 strain growth inhibition; at 50.0 µM; stronger effect = higher value. The method, boiled down: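 Compounds were tested on a yeast strain with an engineered DNA damage repair alteration; the reported value is growth inhibition normalised to vehicle treatment.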
Assay [2] in a line: NCI Yeast Anticancer Drug Screen. Data for the mec2-1 strain (AID 157). To be noted: S. cerevisiae mec2-1 strain, at 50.0 µM, stronger effect = higher value. The method, boiled down:
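Strain: mec2-1 (DNA repair/cell cycle alteration). Compound exposure, then growth measured; inhibition expressed relative to vehicle.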

Assay [3] in a line: NCI Yeast Anticancer Drug Screen. Data for the sgs1 mgt1 strain (AID 161).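 Note: 0% = growth of cultures given vehicle only.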 To be noted: S. cerevisiae sgs1 mgt1 strain, at 50.0 µM, stronger effect = higher value. The method, boiled down: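 Test agents were incubated with a DNA-repair-mutant yeast strain. Growth was then read and compared against vehicle-treated controls.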
Assay [4] in a line: NCI Yeast Anticancer Drug Screen. Data for the cln2 rad14 strain (AID 165).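 Note: 0% = growth equal to vehicle treated cultures.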 To be noted: S. cerevisiae cln2 rad14 strain, at 50.0 µM, stronger effect = higher value. The essentials:
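Compounds are applied to the cln2 rad14 yeast strain, and growth is then compared with that of vehicle-treated cultures to give inhibition.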

A short description of assay [5]: NCI Yeast Anticancer Drug Screen. Data for the bub3 strain (AID 167). To be noted: S. cerevisiae bub3 mutant strain, at 50.0 µM, stronger effect = higher value. The essentials:
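Growth of a checkpoint-deficient yeast mutant is measured after compound exposure. Values represent inhibition relative to vehicle.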

Assay [6] in a line: NCI Yeast Anticancer Drug Screen. Data for the mlh1 rad18 strain (AID 175). To be noted: S. cerevisiae mlh1 rad18 strain growth inhibition; at 50.0 µM; stronger effect = higher value. The essentials:
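Read-out is yeast growth inhibition, calculated against vehicle-only controls. The compound was applied to a strain engineered with DNA damage repair alterations.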

Compounds without any hit were thinned out: in the full panel of roughly 79,000, 15% have a hit. Values without a mark were called inactive. Calls of active or inactive are those of the source. Cut-off read from the data, not from the text of the source: active = growth inhibition above about 70%; inactive = the rest.

In the case of `NC(=O)N/N=C/c1cccc2ccccc12`, the growth inhibition in assay [1] is 24.2%; in assay [2] it was 9.05%; in assay [3] it was -8.8%; in assay [4] it was 6.35%; in assay [5], 4.05%; in assay [6], -0.7%.
Regarding `Nc1nc(N)c2nc(-c3ccc([N+](=O)[O-])cc3)c(Cl)nc2n1`, the growth inhibition was -8.2% in assay [1]; -16.3% in assay [2]; -11.9% in assay [3]; -44.9% in assay [4]; -27% in assay [5]; -28.7% in assay [6].
As for `O=C(Cc1ccccc1)Nc1ccccc1Cl`, the growth inhibition is -8.1% in assay [1]; 0.35% in assay [2]; 4.55% in assay [3]; 21.2% in assay [4]; 14.7% in assay [5]; 1.95% in assay [6].
As for `CCC(C(=O)O)C(C)(C)O` (stereo unspecified), the growth inhibition in assay [1] is -10.8%; in assay [2], -11.1%; in assay [3], -7.95%; in assay [4], 7.05%; in assay [5] it was -0.85%; in assay [6] it was -15.3%.
As for `CCOC(=O)C(CCSC)(CCSC)C(=O)OCC`, the growth inhibition in assay [1] is -41.4%; in assay [2], -56.7%; in assay [3], -31.7%; in assay [4], 11.8%; in assay [5], 20.4%; in assay [6], -13.1%.
In the case of `N#CCCN(C(=O)COc1ccc(Cl)cc1Cl)C1CCCCC1`, the growth inhibition in assay [1] was 85% (active); in assay [2], 87.7% (active); in assay [3], 73% (active); in assay [4] it was 87.2% (active); in assay [5] it was 89.3% (active); in assay [6], 95% (active).
As for `C/C=C/COc1cc2c(cc1C(C)c1ccc(OC)cc1)OCO2` (stereo unspecified), the growth inhibition in assay [1] is -9.3%; in assay [2], -0.95%; in assay [3], -6.15%; in assay [4], 24.4%; in assay [5], -3.85%; in assay [6] it was -1.2%.
Consider `O=C(O)c1ccc(CS(=O)(=O)c2ccccc2C(=O)O)cc1`, for which the growth inhibition was 9% in assay [1]; -0.6% in assay [2]; 2.05% in assay [3]; 15.8% in assay [4]; 5.6% in assay [5]; 20.2% in assay [6].
With `CC(C)CC/C(=N\NC(N)=O)C1CCOCC1`, the growth inhibition in assay [1] was -3.1%; in assay [2] it was 14.2%; in assay [3] it was 9.25%; in assay [4] it was -7.2%; in assay [5], -0.05%; in assay [6], -3.85%.
Take `CC1=NNC(=O)C1(C)C`: the growth inhibition in assay [1] is -16.4%; in assay [2], 0.7%; in assay [3], -20.6%; in assay [4], 26.1%; in assay [5], 3.3%; in assay [6], 4.55%.
Take `CC(C#N)NCc1ccc(C(C)NC(C)C#N)cc1` (stereo unspecified): the growth inhibition was 4.5% in assay [1]; 2.15% in assay [2]; -43.8% in assay [3]; -26.1% in assay [4]; -10.8% in assay [5]; -15.7% in assay [6].
In the case of `[Zn+2].c1ccc(-c2c3nc(c(-c4ccccc4)c4[n-]c(c(-c5ccccc5)c5nc(c(-c6ccccc6)c6[n-]c2c2ccccc62)-c2ccccc2-5)c2ccccc42)-c2ccccc2-3)cc1`, the growth inhibition was -37.5% in assay [1]; -36.4% in assay [2]; -32.6% in assay [3]; -6.55% in assay [4]; -23.9% in assay [5]; -36.8% in assay [6].
For `CC(=O)OC1(C)C(=O)OC/C2=C/CN(C)CCC(OC(=O)C(O)(C(C)Cl)CC1C)C2=O` (stereo unspecified), the growth inhibition is 4.75% in assay [1]; 2.9% in assay [2]; -7.95% in assay [3]; 13% in assay [4]; -6.35% in assay [5]; -43.9% in assay [6].
On to `O=C1OC(=O)C2C1C1(Cl)CC2(Cl)C(Cl)=C1Cl` (stereo unspecified), for which the growth inhibition in assay [1] was -3.05%; in assay [2], -31.8%; in assay [3], 2%; in assay [4], -30.8%; in assay [5], -23.1%; in assay [6] it was -18.6%.
For the compound `CCS(=O)(=O)/C=C(\C(=O)c1ccccc1)c1ccccc1`, the growth inhibition in assay [1] was 83.1% (active); in assay [2], 93.5% (active); in assay [3], 94% (active); in assay [4] it was 47.2%; in assay [5] it was 89.8% (active); in assay [6], 93.3% (active).
On to `c1ccc(COc2ccc(OCc3ccccc3)cc2)cc1`, for which the growth inhibition in assay [1] is -1.5%; in assay [2], 3.8%; in assay [3], 13.1%; in assay [4], -31.6%; in assay [5], -10.2%; in assay [6], 3%.
For `CCC(C(C)=O)C(C)C` (stereo unspecified), the growth inhibition in assay [1] is 5.2%; in assay [2], 6.55%; in assay [3], 8.6%; in assay [4], 7.2%; in assay [5], -2%; in assay [6], 13.3%.
For the compound `ClCCCCCOCCCCCCl`, the growth inhibition in assay [1] was 8.15%; in assay [2], 1.25%; in assay [3], -1.5%; in assay [4] it was -11.7%; in assay [5], -4.75%; in assay [6] it was -1.05%.
Consider `O=S1(=O)CC(O)C(Br)C1` (stereo unspecified), for which the growth inhibition in assay [1] is -6.7%; in assay [2], 24.1%; in assay [3] it was 10.1%; in assay [4] it was 4.85%; in assay [5], 2.35%; in assay [6], -10.8%.
As to `CN(c1ccccc1)S(=O)(=O)c1ccc(Cl)cc1`, the growth inhibition is 38% in assay [1]; 19.1% in assay [2]; 32.1% in assay [3]; 11.4% in assay [4]; 43.2% in assay [5]; 25.9% in assay [6].
`CCC1=CCC(P(=O)(c2ccccc2)c2ccccc2)CC1C` (stereo unspecified): the growth inhibition is -28.8% in assay [1]; -16.4% in assay [2]; -0.15% in assay [3]; 12.6% in assay [4]; 0.15% in assay [5]; -19.8% in assay [6].

Source of the values: PubChem BioAssay (NCI).
